ALR H2O2 inh: human ALR oxidase inhibition via reduced H2O2 | P55789 | purified ALR, DTT oxidation, H2O2 HRP-luminol luminescence | inhibition, % (no concentration beside the values) | hit rate 3.8% among 290,000;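 active = mean replicate inhibition above about 79%, with every replicate also reaching it, limit read from the data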
Target sequence (P55789 whole entry, looked up): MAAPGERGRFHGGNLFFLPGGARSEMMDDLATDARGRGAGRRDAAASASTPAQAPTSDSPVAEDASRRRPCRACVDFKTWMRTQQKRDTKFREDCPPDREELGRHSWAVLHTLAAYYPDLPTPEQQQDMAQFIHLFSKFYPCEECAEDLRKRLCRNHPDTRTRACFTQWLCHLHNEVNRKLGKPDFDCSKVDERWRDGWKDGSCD
Rce1 inhib: blocks yeast Ras-converting enzyme. Q03530. yeast membranes, quenched prenylated peptide cleavage fluorescence. calls only. hit rate 0.27% among 290,000. AID 2563;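 active = fall in fluorescence gain of 50% or more versus controls, with final raw signal at or below 3038400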;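 also: plate controls were neutral control wells for no effect and wells lacking membranes for full effect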
Target sequence (Q03530 whole entry, looked up): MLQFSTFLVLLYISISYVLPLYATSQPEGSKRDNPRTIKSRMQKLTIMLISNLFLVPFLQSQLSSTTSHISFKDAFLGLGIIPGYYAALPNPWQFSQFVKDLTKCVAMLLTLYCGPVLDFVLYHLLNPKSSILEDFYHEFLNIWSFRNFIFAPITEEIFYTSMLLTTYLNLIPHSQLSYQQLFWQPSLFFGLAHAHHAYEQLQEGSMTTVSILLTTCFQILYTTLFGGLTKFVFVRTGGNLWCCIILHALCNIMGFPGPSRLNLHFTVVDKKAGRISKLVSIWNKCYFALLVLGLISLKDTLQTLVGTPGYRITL
GRK2 aptamer HTS: blocks RNA aptamer binding to human GRK2; bead flow cytometry, FAM-aptamer displacement from GRK2; inhibition of aptamer binding, % at 10 µM; hit rate 0.59% among 330,000;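 active = inhibition of aptamer binding above 40%, roughly 3 SD of noise, on plates passing a quality check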;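 also: median bead fluorescence of bound FAM aptamer so fluorescent compounds give negative values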
HDAC3 inh: inhibitors of human histone deacetylase 3. O15379. recombinant HDAC3, fluorogenic peptide/trypsin coupled, fluorescence. inhibition, % at 8.3 µM. hit rate 0.15% among 320,000. AID 2718; in the data active = inhibition above about 26%, passing the limit was not always enough
Rtt109 Vps75: C. albicans Rtt109 histone acetyltransferase inhibition | Q5AAJ8 | purified Rtt109/Vps75, ThioGlo CoA-SH fluorescence, 4 h | inhibition, % at 34.9 µM | hit rate 0.16% among 330,000 | AID 540336;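 active = inhibition of at least 50% in every replicate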
Efflux pump mplx: blocks antifungal efflux pumps in multiplex yeast assay | S. cerevisiae Candida pump triplex, Nile Red efflux | inhibition, % at 10 µM | hit rate 0.44% among 330,000;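 active = plate passing quality check with inhibition over a set limit, or well fluorescence over plate mean plus 4 SD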;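 also: Nile Red retained in pooled yeast measured as flow cytometry median fluorescence; 0% = buffer negative control and 100% = Enniatin B positive control; higher means more Nile Red kept so more efflux inhibition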
The depositor's hits bear a star. An excerpt weighted towards active compounds, which were near 4.5% of everything screened.

What do the screens show for `Nc1nc2nccc(-c3ccco3)n2n1`?
ALR H2O2 inh: -6; GRK2 aptamer HTS: 13; HDAC3 inh: -46; Rtt109 Vps75: -30; Efflux pump mplx: 0

How did Cc1ccc(S(=O)(=O)N2CCN(C(=O)COC(=O)CNC(=O)c3ccccc3F)CC2)c(C)c1 do in these assays?
Rtt109 Vps75: -20

How did CCOc1cc(/C=C2\N=C(C)OC2=O)cc(Cl)c1OCC(=O)OC do in these assays?
ALR H2O2 inh: 12; GRK2 aptamer HTS: 1; HDAC3 inh: 48*; Rtt109 Vps75: -3; Efflux pump mplx: 0

How did O=C(c1cc(S(=O)(=O)N2CCOCC2)ccc1F)N(Cc1nnc(-c2ccccc2Cl)o1)C1CC1 do in these assays?
ALR H2O2 inh: 6; Rce1 inhib: inactive; GRK2 aptamer HTS: 1; HDAC3 inh: 3; Rtt109 Vps75: -1; Efflux pump mplx: 0

Results for O=C1CCCc2cc3c(cc21)CC1(C3)Cc2cc3c(cc2C1)C(=O)CCC3 ?
ALR H2O2 inh: -4; Rce1 inhib: inactive; GRK2 aptamer HTS: 0; HDAC3 inh: 9; Rtt109 Vps75: -5; Efflux pump mplx: 0

Results for Cc1ccc2c(c1)c1c(n2CC(O)CNC(CO)(CO)CO)CCCC1 (stereo not drawn) ?
ALR H2O2 inh: 96*; Rce1 inhib: inactive; GRK2 aptamer HTS: 0; HDAC3 inh: -6; Rtt109 Vps75: -4; Efflux pump mplx: 0

Results for O=C1COc2ccc(C(=O)COC(=O)Cc3ccc(F)cc3)cc2N1 ?
ALR H2O2 inh: -18; Rce1 inhib: inactive; GRK2 aptamer HTS: 0; HDAC3 inh: 3; Rtt109 Vps75: 2; Efflux pump mplx: 0

What do the screens show for `CCCCOC(=O)Sc1nc2ccccc2o1`?
ALR H2O2 inh: 93*; Rce1 inhib: inactive; GRK2 aptamer HTS: 1; HDAC3 inh: 3; Rtt109 Vps75: 23; Efflux pump mplx: 0

How did Cc1cccc(C(=O)N2CCCC(N3CCN(c4ccccc4)CC3)C2)n1 (stereo not drawn) do in these assays?
ALR H2O2 inh: 98*; Rce1 inhib: inactive; GRK2 aptamer HTS: 1; HDAC3 inh: 3; Rtt109 Vps75: -43; Efflux pump mplx: 0

What do the screens show for `COc1ccc(C(=O)N/N=C/c2c(CO)cnc(C)c2O)cc1`?
ALR H2O2 inh: 2; Rce1 inhib: inactive; GRK2 aptamer HTS: 0; HDAC3 inh: -18; Rtt109 Vps75: inactive; Efflux pump mplx: 0

Results for CCN1CCN(C(=O)CSCc2nc(-c3ccc(OC)c(OC)c3)oc2C)CC1 ?
ALR H2O2 inh: 99*; Rce1 inhib: inactive; GRK2 aptamer HTS: 3; HDAC3 inh: -8; Rtt109 Vps75: -3; Efflux pump mplx: 0

Results for CCOC(=O)c1c(C)nc(-c2ccccc2)nc1N ?
ALR H2O2 inh: 9; Rce1 inhib: inactive; GRK2 aptamer HTS: 0; HDAC3 inh: 7; Rtt109 Vps75: 2; Efflux pump mplx: 0

Results for COc1ccc(/C=C/C(=O)NC(=S)NNC(=O)c2ccco2)cc1 ?
ALR H2O2 inh: 86*; Rce1 inhib: inactive; GRK2 aptamer HTS: 0; HDAC3 inh: 4; Rtt109 Vps75: 7; Efflux pump mplx: 0

What do the screens show for `C[C@]12C(=O)N(c3ccc(Br)cc3)C(=O)N1[C@H]1c3ccccc3OC[C@@H]1[C@H]2c1ccccc1`?
ALR H2O2 inh: -2; GRK2 aptamer HTS: 3; HDAC3 inh: 0; Rtt109 Vps75: 0; Efflux pump mplx: 0

How did Cc1cc2c(Nc3cccc(O)c3)ncnc2s1 do in these assays?
ALR H2O2 inh: 99*; Rce1 inhib: inactive; GRK2 aptamer HTS: 6; HDAC3 inh: 2; Rtt109 Vps75: -3; Efflux pump mplx: 0

What do the screens show for `O=C(NNC(=S)Nc1cccc(Cl)c1)c1ccccc1OC(F)F`?
Rce1 inhib: inactive; GRK2 aptamer HTS: 5; HDAC3 inh: 4; Rtt109 Vps75: 18; Efflux pump mplx: 0

Results for COc1cc(CN2CCC(CCC(=O)NC3CC3)CC2)cc(Cl)c1OC ?
Rce1 inhib: inactive; GRK2 aptamer HTS: 0; HDAC3 inh: -2; Rtt109 Vps75: -13; Efflux pump mplx: 0

Results for Cc1ccccc1OCC(=O)Nc1sc2c(c1C#N)CC(C)(C)NC2(C)C ?
ALR H2O2 inh: -4; Rce1 inhib: inactive; GRK2 aptamer HTS: 0; HDAC3 inh: 5; Rtt109 Vps75: 1; Efflux pump mplx: 0

How did Cc1c(C(=O)NC2CCCc3ccccc32)cccc1[N+](=O)[O-] (stereo not drawn) do in these assays?
ALR H2O2 inh: -5; Rce1 inhib: inactive; GRK2 aptamer HTS: 0; HDAC3 inh: -1; Rtt109 Vps75: 6; Efflux pump mplx: 0

How did O=C(N/N=C/c1ccc(O)cc1)c1cncc(Br)c1 do in these assays?
ALR H2O2 inh: 100*; Rce1 inhib: inactive; GRK2 aptamer HTS: 1; Rtt109 Vps75: 6; Efflux pump mplx: 0

What do the screens show for `CCn1nc(C)c(CNC(=O)Nc2ccccc2C(=O)OC)c1C`?
ALR H2O2 inh: 96*; Rce1 inhib: inactive; GRK2 aptamer HTS: 0; HDAC3 inh: -3; Rtt109 Vps75: -2; Efflux pump mplx: 0

How did CC(NCCCOc1cccc2ccccc12)c1ccccc1 (stereo not drawn) do in these assays?
ALR H2O2 inh: -13; Rce1 inhib: inactive; GRK2 aptamer HTS: 0; HDAC3 inh: 0; Rtt109 Vps75: 2; Efflux pump mplx: 0

Results for Cc1nn(-c2ccccc2)c2nc(N)c(C(N)=O)cc12 ?
Rce1 inhib: active; GRK2 aptamer HTS: 0; HDAC3 inh: -18; Rtt109 Vps75: 3; Efflux pump mplx: 0

Results for CCCCCC(=O)Nc1ccc(-c2csc(N)n2)cc1 ?
ALR H2O2 inh: 99*; Rce1 inhib: inactive; GRK2 aptamer HTS: 22; HDAC3 inh: -2; Rtt109 Vps75: 5; Efflux pump mplx: 0

Results for NC(=O)N/N=C/C=C/c1ccc(F)cc1 ?
ALR H2O2 inh: -7; GRK2 aptamer HTS: 0; HDAC3 inh: -9; Rtt109 Vps75: -6; Efflux pump mplx: 0

How did CC1CC(C)CN(C(=O)C(Cc2ccccc2)n2cccc2)C1 (stereo not drawn) do in these assays?
ALR H2O2 inh: 10; Rce1 inhib: inactive; GRK2 aptamer HTS: 0; HDAC3 inh: 7; Rtt109 Vps75: 2; Efflux pump mplx: 0

How did O=C(Nc1ccc(Cl)c(S(=O)(=O)N2CCCCC2)c1)C1=COCCO1 do in these assays?
ALR H2O2 inh: -1; Rce1 inhib: inactive; GRK2 aptamer HTS: 4; HDAC3 inh: -1; Rtt109 Vps75: 52*; Efflux pump mplx: 0

Results for COc1ccc(CNC(=S)Nc2ccc3nc(N4CCOCC4)cc(C)c3c2)cc1 ?
ALR H2O2 inh: 99*; Rce1 inhib: inactive; GRK2 aptamer HTS: 0; HDAC3 inh: -5; Rtt109 Vps75: 2; Efflux pump mplx: 0

What do the screens show for `CC(=O)OCC1OC(n2c(-c3ccc(Cl)cc3)ccc(C#N)c2=S)C(OC(C)=O)C(OC(C)=O)C1OC(C)=O` (stereo not drawn)?
Rtt109 Vps75: -3

Results for O=C(CSc1nc2ccccc2[nH]1)Nc1ccc2[nH]c(=O)[nH]c2c1 ?
ALR H2O2 inh: 98*; GRK2 aptamer HTS: 0; HDAC3 inh: 11; Rtt109 Vps75: 4; Efflux pump mplx: 0
